# High-throughput results as filed in PubChem BioAssay.
# SKKanGAS inh = S. pyogenes SKKanGAS growth inhibitors in kanamycin, primary screen, streptokinase expression inhibitor project, SKKanGAS strain, BacTiter-Glo luminescence; 6 h; inhibition, % at 7.5 µM; actives 1.3% (n = 300,000); AID 1662, 2009;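 active = mean replicate score, as percent of positive control median, at least 50; inconclusive = mean below 50 but one replicate at or above 50; inactive = mean and every replicate below 50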;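 also: strain carries kanamycin resistance gene driven by streptokinase promoter and grows in 40 µg/ml kanamycin; loss of luminescence reflects streptokinase promoter inhibition or plain growth inhibition; 0% = median of DMSO wells and 100% = positive control at its reference dose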
# GRIN3A LBD mod = binders of NR3A ligand-binding domain, primary screen, biophysical, differential scanning fluorimetry, uHTS. Glutamate receptor ionotropic, NMDA 3A (GRIN3A) ligand-binding domain. NR3A LBD differential scanning fluorimetry, Tm shift; 0% = protein alone, 100% = glycine-bound protein. Tm shift relative to glycine control, % at 25 µM. actives 2.5% (n = 340,000);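 active = melting temperature shift of at least 10% of the positive control shift, at one fixed dose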
# CSC inhib = cancer stem cell viability inhibitors, primary screen, luminescence. inhibition, % at 7.5 µM. actives 1.1% (n = 300,000). cancer stem cell-like cells viability; in the data active = inhibition above about 75%; inconclusive = no clear call, values can overlap the other calls; tested in HMLE shEcad cells
# Beta cell apopt = inhibitors of cytokine-induced beta cell apoptosis, primary screen, luminescence | INS-1E cytokine-induced death, ATP luminescence, 48 h; percent of positive-control rescue, neutral wells zero | protection from apoptosis, % (test concentration not listed) | actives 0.8% (n = 300,000) | AID 435005, 2010;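 active = Every replicate reaches about 75%, or at least half do and their mean reaches it too, limit read from the data; inconclusive = At least half of replicates reach the limit but their mean does not; inactive = Under half of replicates reach the limit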;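 also: 0% = cytokine-treated negative control wells and 100% = positive control rescue; higher means more ATP so stronger rescue from cytokine killing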
# MPTP block = mitochondrial permeability transition pore inhibitors, primary screen, biochemical, isolated mouse mitochondria, absorbance; Ca2+ swelling absorbance, 30 min; inhibition, % at 10 µM; actives 1.4% (n = 360,000); AID 602449, 2012;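 active = inhibition of 50% or more, scaled per plate between neutral and stimulator controls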;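 also: 0% = DMSO wells given calcium and 100% = 1 mM EGTA wells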
# Mdm2-MdmX inh = inhibitors of human Mdm2-MdmX association, primary screen, cell-based, luminescence, split luciferase, SaOS-2, uHTS; inhibition, % at 8 µM; AID 485346, 2010; Protein Mdm4 (Homo sapiens) + E3 ubiquitin-protein ligase Mdm2 (Homo sapiens), …; SaOS-2 split-luciferase Mdm2/MdmX complementation; actives 3% (n = 330,000);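 active = inhibition of at least 50% at 8 µM in the primary screen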
# Target sequence (O15151 whole entry, looked up): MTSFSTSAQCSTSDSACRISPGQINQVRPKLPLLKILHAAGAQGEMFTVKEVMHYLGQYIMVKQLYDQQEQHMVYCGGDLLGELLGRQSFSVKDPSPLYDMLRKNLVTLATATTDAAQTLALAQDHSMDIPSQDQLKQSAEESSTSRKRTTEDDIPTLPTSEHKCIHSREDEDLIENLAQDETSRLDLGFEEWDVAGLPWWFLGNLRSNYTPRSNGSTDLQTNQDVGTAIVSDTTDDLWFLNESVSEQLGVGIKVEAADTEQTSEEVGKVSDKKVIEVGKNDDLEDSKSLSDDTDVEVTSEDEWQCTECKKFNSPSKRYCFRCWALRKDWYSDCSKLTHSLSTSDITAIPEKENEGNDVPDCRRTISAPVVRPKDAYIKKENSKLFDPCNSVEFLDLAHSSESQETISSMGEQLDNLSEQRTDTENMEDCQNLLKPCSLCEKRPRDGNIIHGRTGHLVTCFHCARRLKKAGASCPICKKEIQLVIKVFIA
# Target sequence (Q00987 whole entry, looked up): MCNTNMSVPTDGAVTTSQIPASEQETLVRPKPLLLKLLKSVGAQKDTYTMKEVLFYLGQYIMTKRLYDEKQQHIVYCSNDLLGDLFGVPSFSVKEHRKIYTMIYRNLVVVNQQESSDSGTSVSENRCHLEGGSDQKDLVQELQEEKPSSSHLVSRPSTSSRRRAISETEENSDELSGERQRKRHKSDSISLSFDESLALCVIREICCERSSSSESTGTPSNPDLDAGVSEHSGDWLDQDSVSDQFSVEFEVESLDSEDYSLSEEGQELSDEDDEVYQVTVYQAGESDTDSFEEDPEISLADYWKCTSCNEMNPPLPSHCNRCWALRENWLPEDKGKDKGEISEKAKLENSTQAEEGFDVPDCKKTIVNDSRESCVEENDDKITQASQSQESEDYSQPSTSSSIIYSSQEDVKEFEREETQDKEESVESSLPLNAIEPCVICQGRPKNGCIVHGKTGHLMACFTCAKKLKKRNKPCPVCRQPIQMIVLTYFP
# Mdm2-MdmX conf = Mdm2-MdmX complex disruptors, retested hits, confirmation, luminescence, single concentration | shares compounds with Mdm2-MdmX inh | Mdm2-MdmX binding, luminescent assay | inhibition, % at 8 µM | actives 55% (n = 10,000); in the data active = inhibition above about 40%
# Full FLuc ctr = full-length luciferase signal inhibition, confirmation, counter-screen for Mdm2/MdmX interaction inhibitor project, cell-based, single concentration, SaOS-2 | shares compounds with Mdm2-MdmX inh | SaOS-2 full-length luciferase counterscreen, luminescence | AID 504607, 2011 | inhibition, % at 8 µM | actives 77% (n = 6,200);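 active = mean inhibition at 8 µM reaching about 37%, which flags the compound as non-specific, limit read from the data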;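 also: p53-null SaOS-2 cells with luciferase driven by a doxycycline-inducible promoter; compound on cells about two nights before reading with doxycycline added after day one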
# An asterisk follows results filed as active; ? = inconclusive; · = no result shown. Hits are enriched below; roughly 6.9% of the tested compounds scored in any of these assays.
SMILES,SKKanGAS inh,GRIN3A LBD mod,CSC inhib,Beta cell apopt,MPTP block,Mdm2-MdmX inh,Mdm2-MdmX conf,Full FLuc ctr
COc1ccc(NC(=O)c2[nH]c(C)c(C(C)=O)c2C)cc1Cl,3,-11,-11,-9,0,-34,·,·
O=C(Nc1ccc(Nc2ccccc2)cc1)c1cc([N+](=O)[O-])ccc1Cl,-9,4,78*,16,2,54*,38,·
O=C(c1ccc(Cn2c(=O)[nH]c3ccccc3c2=O)cc1)N1CCN(c2ccc(Cl)cc2)CC1,26,-5,17,24,1,65*,34,·
CCc1ccc(S(=O)(=O)/N=C2\C=C(Nc3ccc(C(=O)O)cc3)C(=O)c3ccccc32)cc1,96*,1,·,103*,5,80*,52*,33
FC(F)(F)c1cc(C(F)(F)F)c2ccc(N3CCN(c4ncccn4)CC3)nc2n1,7,1,1,1,-1,58*,-8,·
CCC(=O)c1cn(CC(=O)Nc2ccc(C)cc2)c2ccccc12,?,-4,-7,-1,1,7,·,·
Cn1c(=N)n(CC(=O)c2ccc(Br)s2)c2ccccc21,1,2,0,-3,11,12,·,·
CCn1cc(C(=O)N[C@H](C(=O)NCCN2CCOCC2)C(C)C)c(=O)c2cc3c(cc21)OCO3,-7,0,8,5,0,16,·,·
O=C(CN1C(=O)c2ccccc2S1(=O)=O)c1ccccc1,3,-1,-7,-7,-1,78*,65*,98*
CCOc1ccc(C(=O)N/N=C/c2ccc(SC)cc2)cc1,-18,0,1,6,2,21,·,·
CCc1ccc(C(C)NC(=O)c2ccc3c(c2)OCO3)cc1 (centres undefined),36,-5,-5,0,-2,17,·,·
N/C(=N\OC(=O)c1cc([N+](=O)[O-])ccc1Cl)c1ccccn1,-3,-2,-6,-6,0,35,·,·
CN(C)c1ccc(/C=N\NC(=O)c2cccc3cc[nH]c23)cc1,4,-4,26,-7,2,30,·,·
O=C(NCc1ccc2c(c1)OCO2)c1n[nH]c(=O)c2ccccc12,6,1,·,2,0,31,·,·
COc1ccc(-c2ccc(OC)c([C@H]3[C@H]4C=CC[C@@H](C)[C@@H]4C(=O)N3Cc3ccccc3)c2)cc1OC,30,-2,61,16,-1,58*,-10,·
Clc1nnc(N/N=C/c2ccccc2)c2ccccc12,-4,-16,1,6,0,-120,·,·
CN=C1S/C(=C\c2cc(C)n(-c3ccccc3F)c2C)C(=O)N1C,35,0,16,23,0,56*,39,100*
Cn1c(=O)oc2cc(S(=O)(=O)N3CCC(C(=O)NCc4ccccc4Cl)CC3)ccc21,0,1,-16,1,-2,51*,-21,·
Nc1nc(N)c2c(ccc3nccc32)[nH]1,40,-10,43,11,-2,51*,38,·
COc1ccc(CC(=O)N/N=C(\C)CC(=O)NCc2ccco2)cc1OC,1,-1,6,-8,3,15,·,·
Cc1cccc(C(=O)Nc2nnc(S(=O)(=O)N(C)Cc3ccco3)s2)c1,8,-9,3,8,-1,-7,·,·
O=C(CCN1C(=O)/C(=C/c2cccs2)SC1=S)N1CCCCC1,0,2,43,-8,6,68*,52*,45*
COc1ccc(NS(=O)(=O)c2cccc(C(=O)NNC(=O)c3ccccc3O)c2)cc1,-14,·,36,-1,6,53*,56*,58*
COc1ccccc1NC(=O)CSc1nnc(CCNC(=O)c2ccc(C)cc2)n1C,·,-2,-2,-5,-2,-11,·,·
Cc1ccc(NC(=O)CSc2nc3ccccc3c3nc4ccccc4n23)cc1,5,0,2,41,-2,81*,58*,70*
SMILES,SKKanGAS inh,GRIN3A LBD mod,CSC inhib,Beta cell apopt,MPTP block,Mdm2-MdmX inh,Mdm2-MdmX conf,Full FLuc ctr
CCOC(=O)C1=C(C)Nc2sc(C(=O)c3ccc(F)cc3)c(N)c2C1c1ccc(C(=O)OC)cc1 (centres undefined),31,13*,·,1,6,61*,22,·
O=C(Nc1cccc(Cl)c1)ON1CCCCC1,·,·,·,·,5,·,·,·
N/C(=N\OC(=O)c1ccc(Cl)cc1Cl)c1ccccn1,8,1,18,110*,1,52*,38,53*
COc1ccc(NC(=O)CN(C)C(=O)c2ccc3c(c2)S(=O)(=O)N=C2CCCCCN23)cc1,1,10,-10,-6,2,-9,·,·
CN(CCO)c1cc(Sc2nc3ccccc3s2)c2nonc2c1[N+](=O)[O-],67*,-7,103*,56,3,97*,97*,2
CC(=O)NC(c1cccc([N+](=O)[O-])c1)c1ccc2cccnc2c1O (centres undefined),60*,0,102*,97*,-1,77*,81*,24
O=C(CSc1ncnc2ccccc12)NCCc1ccccc1,-4,1,8,-1,0,-8,·,·
O=C(Nc1nc2ccc(F)cc2s1)c1ccccn1,98*,-5,-6,76*,·,93*,65*,58*
C[C@H](OC(=O)NCc1ccc(C(F)(F)F)cc1)[C@@H]1O[C@@]2(C)CCC[C@@H]1O2,·,0,0,-3,1,5,·,·
COc1ccc(OC)c(Nc2nc(N)c([N+](=O)[O-])c(NCc3ccccc3)n2)c1,-8,1,16,12,5,85*,22,·
COC(=O)c1ccc(NC(=O)C(=O)c2cn(CC(=O)N3CCOCC3)c3ccccc23)cc1,-7,2,-6,3,-1,55*,0,·
CCCOc1ccc(-c2c(C(=O)N/N=C/c3ccc(OCC)cc3)nnn2-c2nonc2N)cc1,2,5,1,-1,-1,-19,·,·
Cc1nnc(SCC(=O)N2CCC(c3noc4ccc(F)cc34)CC2)s1,0,0,-1,-19,-2,78*,69*,20
CC(C)C[C@H](NC(=O)c1[nH]cnc1C(=O)N[C@@H](C)C(=O)OC(C)(C)C)C(=O)OC(C)(C)C,28,-5,-1,3,0,63*,12,·
